One may read the inhibition as the drop in the measured response relative to a control, in per cent.

Assay [1] deals with Protein kinase C gamma type (Homo sapiens) (UniProt P05129). Particulars: at 1 µM.
The target of assay [2] is T1, Protein kinase C iota type (Homo sapiens) (UniProt P41743).
T1 sequence (whole entry): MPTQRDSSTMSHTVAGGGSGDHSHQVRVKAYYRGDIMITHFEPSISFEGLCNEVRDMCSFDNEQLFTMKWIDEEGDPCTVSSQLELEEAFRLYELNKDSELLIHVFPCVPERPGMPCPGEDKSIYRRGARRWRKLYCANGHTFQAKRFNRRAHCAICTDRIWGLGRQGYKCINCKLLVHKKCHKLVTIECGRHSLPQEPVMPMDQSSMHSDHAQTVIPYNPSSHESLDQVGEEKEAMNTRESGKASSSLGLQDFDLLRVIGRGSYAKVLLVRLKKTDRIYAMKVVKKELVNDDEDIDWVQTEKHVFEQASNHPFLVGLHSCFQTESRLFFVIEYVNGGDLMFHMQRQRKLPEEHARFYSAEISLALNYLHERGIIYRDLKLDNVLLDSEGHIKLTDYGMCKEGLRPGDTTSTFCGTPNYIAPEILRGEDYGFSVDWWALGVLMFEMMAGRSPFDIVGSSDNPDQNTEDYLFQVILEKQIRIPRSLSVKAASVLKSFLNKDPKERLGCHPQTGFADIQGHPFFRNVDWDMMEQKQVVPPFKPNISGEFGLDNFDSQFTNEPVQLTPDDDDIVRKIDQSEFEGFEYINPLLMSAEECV
Particulars: at 0.1 µM.

For assay [3], the target named is T1, Protein kinase C iota type (Homo sapiens). Particulars: at 1 µM.
Assay [4] addresses Protein kinase C theta type (Homo sapiens) (UniProt Q04759). To be noted: at 0.1 µM.
Assay [5] has the same target. To be noted: at 1 µM.
The target in assay [6] is Protein kinase C beta type (Homo sapiens) (UniProt P05771). Particulars: at 0.1 µM.
Sequence of Protein kinase C beta type (Homo sapiens) (P05771 2-671 limits assumed): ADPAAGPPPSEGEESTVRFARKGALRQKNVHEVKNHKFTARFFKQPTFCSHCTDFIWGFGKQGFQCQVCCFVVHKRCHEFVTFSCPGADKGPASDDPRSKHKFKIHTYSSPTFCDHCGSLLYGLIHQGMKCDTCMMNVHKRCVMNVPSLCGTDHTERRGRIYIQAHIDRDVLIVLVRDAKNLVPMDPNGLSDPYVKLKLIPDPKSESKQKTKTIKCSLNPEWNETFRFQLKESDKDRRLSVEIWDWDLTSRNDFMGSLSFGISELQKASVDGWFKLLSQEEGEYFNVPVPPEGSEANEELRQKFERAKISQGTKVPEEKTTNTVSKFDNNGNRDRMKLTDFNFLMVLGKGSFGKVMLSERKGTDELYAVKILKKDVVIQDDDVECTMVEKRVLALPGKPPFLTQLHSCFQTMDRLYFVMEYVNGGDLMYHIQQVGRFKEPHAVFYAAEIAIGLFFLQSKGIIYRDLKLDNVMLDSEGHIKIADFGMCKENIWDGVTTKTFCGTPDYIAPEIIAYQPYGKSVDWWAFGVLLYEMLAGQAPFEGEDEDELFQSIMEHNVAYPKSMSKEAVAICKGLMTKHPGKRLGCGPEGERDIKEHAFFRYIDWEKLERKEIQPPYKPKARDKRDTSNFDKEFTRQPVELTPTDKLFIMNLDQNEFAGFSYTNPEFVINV
Assay [7] has the same target. To be noted: at 1 µM.
For assay [8], the target named is T2, Serine/threonine-protein kinase D1 (Homo sapiens) (UniProt Q15139).
T2 sequence (whole entry): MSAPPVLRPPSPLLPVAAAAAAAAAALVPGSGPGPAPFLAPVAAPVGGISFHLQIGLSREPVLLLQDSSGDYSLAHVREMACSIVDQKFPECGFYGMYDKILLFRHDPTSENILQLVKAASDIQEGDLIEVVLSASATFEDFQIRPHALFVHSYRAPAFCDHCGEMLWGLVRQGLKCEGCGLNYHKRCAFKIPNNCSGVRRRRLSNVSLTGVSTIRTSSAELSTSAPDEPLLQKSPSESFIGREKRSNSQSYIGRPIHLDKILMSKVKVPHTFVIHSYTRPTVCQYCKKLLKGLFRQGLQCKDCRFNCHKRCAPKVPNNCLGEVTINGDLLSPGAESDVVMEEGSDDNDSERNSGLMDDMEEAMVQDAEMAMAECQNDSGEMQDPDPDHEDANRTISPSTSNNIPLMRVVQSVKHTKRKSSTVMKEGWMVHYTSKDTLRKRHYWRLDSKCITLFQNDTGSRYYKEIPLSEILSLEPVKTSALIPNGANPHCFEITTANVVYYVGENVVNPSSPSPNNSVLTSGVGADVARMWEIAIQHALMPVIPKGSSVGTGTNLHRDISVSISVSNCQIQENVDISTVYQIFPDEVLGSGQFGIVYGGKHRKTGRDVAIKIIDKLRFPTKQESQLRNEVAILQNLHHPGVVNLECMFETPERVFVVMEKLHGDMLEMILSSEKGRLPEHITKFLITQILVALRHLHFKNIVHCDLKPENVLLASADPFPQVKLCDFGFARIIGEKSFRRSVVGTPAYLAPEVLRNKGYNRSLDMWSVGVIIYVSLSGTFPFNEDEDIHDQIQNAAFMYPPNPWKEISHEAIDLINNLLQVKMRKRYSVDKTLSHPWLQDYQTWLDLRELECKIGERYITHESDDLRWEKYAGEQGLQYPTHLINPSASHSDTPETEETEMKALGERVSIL
To be noted: at 0.1 µM.

Assay [9] addresses T2, Serine/threonine-protein kinase D1 (Homo sapiens). To be noted: at 1 µM.
In assay [10] the target is T3, Serine/threonine-protein kinase D2 (Homo sapiens) (UniProt Q9BZL6).
T3 sequence (whole entry): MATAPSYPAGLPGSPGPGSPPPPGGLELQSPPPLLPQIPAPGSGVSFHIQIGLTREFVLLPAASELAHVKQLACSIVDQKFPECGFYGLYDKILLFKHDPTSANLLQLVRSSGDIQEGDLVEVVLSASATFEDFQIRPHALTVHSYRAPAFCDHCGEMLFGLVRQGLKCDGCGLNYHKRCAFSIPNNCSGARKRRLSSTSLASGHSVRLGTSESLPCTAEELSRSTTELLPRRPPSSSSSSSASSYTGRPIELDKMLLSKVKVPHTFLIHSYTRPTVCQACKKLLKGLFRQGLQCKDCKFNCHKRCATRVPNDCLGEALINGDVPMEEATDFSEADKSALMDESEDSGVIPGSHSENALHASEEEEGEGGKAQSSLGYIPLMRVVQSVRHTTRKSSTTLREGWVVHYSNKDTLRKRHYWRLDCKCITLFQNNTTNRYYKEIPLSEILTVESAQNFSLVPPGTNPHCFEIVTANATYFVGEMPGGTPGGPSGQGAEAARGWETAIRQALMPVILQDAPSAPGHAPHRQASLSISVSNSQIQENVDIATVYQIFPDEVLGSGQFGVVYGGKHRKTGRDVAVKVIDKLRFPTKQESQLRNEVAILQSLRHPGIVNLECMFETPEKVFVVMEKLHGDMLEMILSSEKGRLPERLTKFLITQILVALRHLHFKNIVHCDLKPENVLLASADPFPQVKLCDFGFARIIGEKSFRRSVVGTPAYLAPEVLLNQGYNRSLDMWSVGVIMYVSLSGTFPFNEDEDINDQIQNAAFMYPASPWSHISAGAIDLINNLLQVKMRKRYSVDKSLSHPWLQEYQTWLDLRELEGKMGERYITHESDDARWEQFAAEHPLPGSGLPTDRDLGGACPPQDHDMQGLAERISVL
To be noted: at 0.1 µM.

Assay [11] addresses T3, Serine/threonine-protein kinase D2 (Homo sapiens). Particulars: at 1 µM.
The target in assay [12] is T4, Serine/threonine-protein kinase D3 (Homo sapiens) (UniProt O94806).
T4 sequence (whole entry): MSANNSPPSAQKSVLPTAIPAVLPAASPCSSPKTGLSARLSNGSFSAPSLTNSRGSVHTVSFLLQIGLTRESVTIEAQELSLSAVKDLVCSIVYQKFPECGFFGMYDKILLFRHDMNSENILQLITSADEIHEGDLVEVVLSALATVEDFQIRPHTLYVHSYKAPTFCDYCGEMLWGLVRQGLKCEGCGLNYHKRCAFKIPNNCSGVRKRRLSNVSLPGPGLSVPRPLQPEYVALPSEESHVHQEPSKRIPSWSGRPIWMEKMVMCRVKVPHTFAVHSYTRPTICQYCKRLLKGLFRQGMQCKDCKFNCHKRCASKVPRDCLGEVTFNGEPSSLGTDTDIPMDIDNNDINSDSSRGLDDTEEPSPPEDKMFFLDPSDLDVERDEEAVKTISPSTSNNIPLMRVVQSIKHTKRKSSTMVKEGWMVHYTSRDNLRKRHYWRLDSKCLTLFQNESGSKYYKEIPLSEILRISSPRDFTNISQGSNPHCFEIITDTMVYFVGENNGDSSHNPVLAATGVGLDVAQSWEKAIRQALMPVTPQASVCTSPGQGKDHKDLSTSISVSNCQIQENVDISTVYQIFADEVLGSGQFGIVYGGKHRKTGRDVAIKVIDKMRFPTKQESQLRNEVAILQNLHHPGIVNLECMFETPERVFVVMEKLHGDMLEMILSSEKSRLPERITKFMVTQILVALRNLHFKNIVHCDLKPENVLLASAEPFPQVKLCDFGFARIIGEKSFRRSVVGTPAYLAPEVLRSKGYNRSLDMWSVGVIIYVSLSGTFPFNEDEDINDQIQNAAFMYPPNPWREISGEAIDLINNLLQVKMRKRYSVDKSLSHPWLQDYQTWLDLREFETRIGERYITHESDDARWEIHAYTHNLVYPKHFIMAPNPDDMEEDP
Particulars: at 0.1 µM.

The target of assay [13] is T4, Serine/threonine-protein kinase D3 (Homo sapiens). To be noted: at 1 µM.
The target in assay [14] is T5, cGMP-dependent protein kinase 1 (Homo sapiens) (UniProt Q13976).
T5 sequence (whole entry): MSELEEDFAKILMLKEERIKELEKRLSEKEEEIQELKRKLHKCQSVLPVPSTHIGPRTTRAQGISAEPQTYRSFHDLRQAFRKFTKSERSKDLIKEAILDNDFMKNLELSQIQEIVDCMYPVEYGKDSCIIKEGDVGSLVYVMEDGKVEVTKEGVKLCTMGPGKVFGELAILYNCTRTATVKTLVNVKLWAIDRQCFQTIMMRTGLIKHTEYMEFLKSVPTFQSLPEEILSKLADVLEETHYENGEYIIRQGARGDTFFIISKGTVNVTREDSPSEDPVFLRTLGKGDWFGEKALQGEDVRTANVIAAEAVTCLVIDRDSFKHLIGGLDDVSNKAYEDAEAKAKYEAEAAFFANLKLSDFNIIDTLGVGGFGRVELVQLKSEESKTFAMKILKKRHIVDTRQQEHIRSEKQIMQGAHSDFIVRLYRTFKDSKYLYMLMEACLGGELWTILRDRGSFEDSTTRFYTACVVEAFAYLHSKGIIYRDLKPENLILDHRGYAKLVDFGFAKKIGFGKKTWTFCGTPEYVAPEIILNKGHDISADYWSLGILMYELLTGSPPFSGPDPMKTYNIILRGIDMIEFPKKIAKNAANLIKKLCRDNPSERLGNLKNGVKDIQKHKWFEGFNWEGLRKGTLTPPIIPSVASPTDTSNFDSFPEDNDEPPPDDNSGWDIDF
To be noted: at 0.1 µM.

Assay [15] concerns the target T5, cGMP-dependent protein kinase 1 (Homo sapiens). To be noted: at 1 µM.
For assay [16], the target named is T6, cGMP-dependent protein kinase 2 (Homo sapiens) (UniProt Q13237).
T6 sequence (whole entry): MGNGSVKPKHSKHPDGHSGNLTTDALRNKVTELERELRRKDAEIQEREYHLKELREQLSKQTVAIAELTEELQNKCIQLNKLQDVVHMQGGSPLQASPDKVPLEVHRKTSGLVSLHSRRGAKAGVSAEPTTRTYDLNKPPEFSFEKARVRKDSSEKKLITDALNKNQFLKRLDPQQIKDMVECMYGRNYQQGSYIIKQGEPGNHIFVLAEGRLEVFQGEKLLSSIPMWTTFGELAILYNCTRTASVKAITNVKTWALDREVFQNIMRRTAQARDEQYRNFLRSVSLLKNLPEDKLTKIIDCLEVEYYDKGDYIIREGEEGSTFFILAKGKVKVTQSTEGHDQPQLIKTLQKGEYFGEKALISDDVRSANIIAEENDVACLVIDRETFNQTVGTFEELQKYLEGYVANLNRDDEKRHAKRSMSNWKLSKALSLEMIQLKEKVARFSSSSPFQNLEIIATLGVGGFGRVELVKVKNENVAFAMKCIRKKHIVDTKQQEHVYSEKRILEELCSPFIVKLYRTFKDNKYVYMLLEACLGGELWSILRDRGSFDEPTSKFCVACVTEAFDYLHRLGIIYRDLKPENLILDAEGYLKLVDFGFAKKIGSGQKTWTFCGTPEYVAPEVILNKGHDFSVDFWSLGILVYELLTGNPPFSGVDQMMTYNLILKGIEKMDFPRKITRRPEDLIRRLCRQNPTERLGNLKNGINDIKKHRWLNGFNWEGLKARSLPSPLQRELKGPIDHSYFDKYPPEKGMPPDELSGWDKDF
Particulars: at 0.1 µM.

Assay [17] deals with T6, cGMP-dependent protein kinase 2 (Homo sapiens). Particulars: at 1 µM.
Assay [18] concerns the target T7, cAMP-dependent protein kinase catalytic subunit PRKX (Homo sapiens) (UniProt P51817).
T7 sequence (whole entry): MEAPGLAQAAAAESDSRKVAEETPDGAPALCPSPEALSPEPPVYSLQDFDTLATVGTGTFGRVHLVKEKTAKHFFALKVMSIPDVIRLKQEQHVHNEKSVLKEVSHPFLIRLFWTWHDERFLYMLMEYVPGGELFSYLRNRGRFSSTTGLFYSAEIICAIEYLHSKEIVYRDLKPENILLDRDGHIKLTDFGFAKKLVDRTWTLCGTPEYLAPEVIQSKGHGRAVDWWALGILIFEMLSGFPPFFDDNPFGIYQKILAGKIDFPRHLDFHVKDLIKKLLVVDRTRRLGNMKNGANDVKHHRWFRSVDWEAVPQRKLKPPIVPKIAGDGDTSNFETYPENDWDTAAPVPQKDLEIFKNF
Particulars: at 0.1 µM.

The target of assay [19] is T7, cAMP-dependent protein kinase catalytic subunit PRKX (Homo sapiens). To be noted: at 1 µM.
In assay [20] the target is Rho-associated protein kinase 1 (Homo sapiens) (UniProt Q13464). To be noted: at 0.1 µM.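 Note: values are mean percent inhibition of ROCK1.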
Sequence of Rho-associated protein kinase 1 (Homo sapiens) (Q13464 2-1354 limits assumed): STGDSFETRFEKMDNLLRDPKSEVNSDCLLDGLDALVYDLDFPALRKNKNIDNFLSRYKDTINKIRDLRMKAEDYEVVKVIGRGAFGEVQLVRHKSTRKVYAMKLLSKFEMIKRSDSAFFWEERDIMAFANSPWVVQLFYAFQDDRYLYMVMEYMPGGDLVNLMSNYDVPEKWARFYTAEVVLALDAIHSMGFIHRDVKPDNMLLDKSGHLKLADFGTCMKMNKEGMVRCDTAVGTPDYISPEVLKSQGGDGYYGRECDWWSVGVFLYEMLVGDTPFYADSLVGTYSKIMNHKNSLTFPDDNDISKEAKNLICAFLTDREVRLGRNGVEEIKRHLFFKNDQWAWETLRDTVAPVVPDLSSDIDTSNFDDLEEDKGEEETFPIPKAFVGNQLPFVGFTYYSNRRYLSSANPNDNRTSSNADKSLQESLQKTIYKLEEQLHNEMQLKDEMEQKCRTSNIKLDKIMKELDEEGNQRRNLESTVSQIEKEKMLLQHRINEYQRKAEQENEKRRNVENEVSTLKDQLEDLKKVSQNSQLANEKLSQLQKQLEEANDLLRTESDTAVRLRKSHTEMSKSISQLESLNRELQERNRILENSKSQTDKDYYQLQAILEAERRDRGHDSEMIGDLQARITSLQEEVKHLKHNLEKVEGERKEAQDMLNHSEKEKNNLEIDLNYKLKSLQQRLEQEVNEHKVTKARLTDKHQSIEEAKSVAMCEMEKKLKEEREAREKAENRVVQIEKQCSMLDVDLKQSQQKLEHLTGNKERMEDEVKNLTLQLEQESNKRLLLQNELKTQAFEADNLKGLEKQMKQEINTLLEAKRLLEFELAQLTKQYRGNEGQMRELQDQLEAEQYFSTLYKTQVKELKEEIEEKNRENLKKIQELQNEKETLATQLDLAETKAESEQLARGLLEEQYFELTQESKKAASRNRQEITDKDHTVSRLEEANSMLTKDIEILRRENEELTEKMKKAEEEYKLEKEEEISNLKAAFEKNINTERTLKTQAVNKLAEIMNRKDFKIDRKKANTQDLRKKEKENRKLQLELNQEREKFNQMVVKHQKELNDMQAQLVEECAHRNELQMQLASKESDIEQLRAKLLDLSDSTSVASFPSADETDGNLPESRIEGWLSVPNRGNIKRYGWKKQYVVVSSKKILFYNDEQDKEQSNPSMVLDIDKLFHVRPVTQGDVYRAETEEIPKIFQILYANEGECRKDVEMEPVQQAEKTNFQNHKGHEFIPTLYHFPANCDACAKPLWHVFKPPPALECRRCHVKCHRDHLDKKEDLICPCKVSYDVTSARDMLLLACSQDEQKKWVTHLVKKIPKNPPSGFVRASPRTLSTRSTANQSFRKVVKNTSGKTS

Sequence of Protein kinase C theta type (Homo sapiens) (Q04759 whole entry, looked up): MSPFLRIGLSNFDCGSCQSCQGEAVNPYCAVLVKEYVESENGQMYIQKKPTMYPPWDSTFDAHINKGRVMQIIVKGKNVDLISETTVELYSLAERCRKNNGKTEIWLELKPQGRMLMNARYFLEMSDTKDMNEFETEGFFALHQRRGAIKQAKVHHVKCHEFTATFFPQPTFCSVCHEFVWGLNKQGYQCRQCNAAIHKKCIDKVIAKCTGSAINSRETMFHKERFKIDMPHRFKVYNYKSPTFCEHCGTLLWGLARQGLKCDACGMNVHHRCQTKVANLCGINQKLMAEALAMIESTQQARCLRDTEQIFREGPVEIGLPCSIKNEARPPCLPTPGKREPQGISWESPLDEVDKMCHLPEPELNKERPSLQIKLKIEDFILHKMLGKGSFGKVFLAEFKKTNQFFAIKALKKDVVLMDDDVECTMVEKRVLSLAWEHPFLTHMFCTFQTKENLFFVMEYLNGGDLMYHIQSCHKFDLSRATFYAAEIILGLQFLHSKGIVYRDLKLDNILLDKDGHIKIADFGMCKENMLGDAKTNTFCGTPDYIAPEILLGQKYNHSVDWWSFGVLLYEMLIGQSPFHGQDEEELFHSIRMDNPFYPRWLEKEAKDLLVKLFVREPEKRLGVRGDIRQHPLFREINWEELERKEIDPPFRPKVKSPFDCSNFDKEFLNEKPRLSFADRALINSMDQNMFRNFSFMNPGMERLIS

Consider `C[C@@H](Oc1cc(-n2cnc3ccc(OCC4CCN(C)CC4)cc32)sc1C(N)=O)c1ccccc1Cl`, for which the inhibition is 6.3% in assay [1]; 1.84% in assay [2]; 2.7% in assay [3]; 4.47% in assay [4]; 15.3% in [5]; 3.47% in assay [6]. For the same molecule, the inhibition was 11.6% in assay [7]; 6.16% in assay [8]; 12% in assay [9]; 7.73% in assay [10]; 12.1% in [11]; 5.81% in assay [12]. Also, the inhibition in assay [13] amounted to 12%; in assay [14] it was 3.88%; in assay [15] it was 7.13%; in assay [16] it was 3.5%; in [17], 7.56%; in [18], 1.81%. The inhibition is -4.06% in assay [19] and 2.64% in assay [20].

Values taken from ChEMBL document CHEMBL1961873, “Compounds: GSK PKIS; Assays: Nanosyn kinase panel” (2012).
